In PubChem BioAssay AID902 (National Center for Advancing Translational Sciences (NCATS), 2007):
Out of some 130,000 compounds screened, about 1,900 (1.5%) were called active. About 5% were inconclusive and are not listed. Calls come from the whole dose curve; as a rule, active = well fitted cell-killing curve with a large enough effect; inconclusive = small, poorly fitted or top-dose-only effect; inactive = no such curve, though single readings can be large or run the other way. Only a selection was taken, and actives are over-represented in it overall.

experiment: qHTS Screen for Compounds that Selectively Target Cancer Cells with p53 Mutations: Cytotoxicity of p53ts Cells at the Nonpermissive Temperature; conditions: H1299-p53A138V viability at 39C, ATP luminescence, 24 h; series mostly up to 46.1 µM; activity change, negative = cell killing: at the top concentration; note: nearly all actives have a fitted effect of over 55% in size
% is set by controls: 0 for no effect and ±100 for the full control effect; potency is the fitted concentration of half-maximal effect.

| SMILES | activity change, negative = cell killing | Potency |
| --- | --- | --- |
| Cc1ccc(C)c(N2CCN(CCCNC(=O)Nc3ccc(Cl)cc3)CC2)c1 | – | 10 µM (active) |
| CCSc1ncc(Cl)c(C(=O)Nc2cc(C)ccc2C)n1 | -3.08% (inactive) | – |
| CCOc1ccc(C2C(C(=O)NC)=C(C)Nc3nc4ccccc4n32)cc1OC (centres undefined) | 8.77% (inactive) | – |
| COC(=O)c1ccc(-c2nc3cc(NC(C)=O)ccc3o2)cc1 | -4.16% (inactive) | – |
| COc1ccc2cc(CNc3ccc(OC)c(OC)c3)c(=O)n(CC(=O)Nc3ccccc3F)c2c1 | 3.23% (inactive) | – |
| CCCCc1nn2c(=O)cc(COC(=O)c3ccc(NC(=O)c4ccccc4C)cc3)nc2s1 | -22% (inactive) | – |
| Cn1nc(-c2ccccc2)c(-c2ccccc2)c(C(=O)Nc2ccc(S(N)(=O)=O)cc2)c1=O | -13.6% (inactive) | – |
| CCOC(=O)c1scc(-c2ccccc2)c1S(=O)(=O)Nc1ccccc1F | -11.6% (inactive) | – |
| COC(=O)Cc1nc2ccccc2[nH]1 | -9.69% (inactive) | – |
| C=CC(=O)c1ccc2ccccc2c1 | – | 10 µM (active) |
| COC(=O)c1ccc2c(=O)n(CC3CCCO3)c(=S)[nH]c2c1 (centres undefined) | 9.84% (inactive) | – |
| Cn1c(=O)n(Cc2c(F)cccc2Cl)c(=O)c2c1nc1n2CCN1c1ccc(F)cc1 | -11.7% (inactive) | – |
| Cc1ccc(OCC(=O)Nc2ccc(-c3nnc(-c4ccco4)o3)cc2)cc1 | -5.57% (inactive) | – |
| CCOC(=O)CNC(=O)c1cc2c(=O)n3cccc(C)c3nc2s1 | -21.7% (inactive) | – |
| CCC1CCCCN1C(=O)Cn1c(=O)n(CCCCCC(=O)NCc2ccccc2)c(=O)c2sccc21 (centres undefined) | -0.145% (inactive) | – |
| Cc1ccc(O)c(NC(=O)c2cc(-c3ccc(F)cc3)no2)c1 | -18.6% (inactive) | – |
| Cc1nn2c(=O)cc(COC(=O)c3ccccc3NC(=O)COc3ccccc3C)nc2s1 | -9.66% (inactive) | – |
| CCCCOc1ccc(C(=O)N2CC(=O)Nc3ccc(Br)cc3C2c2ccc(F)cc2)cc1 (centres undefined) | 6.43% (inactive) | – |
| COc1cc(CNCCSc2nnnn2C)ccc1OCc1c(F)cccc1Cl | -22.3% (inactive) | – |
| CCc1cnc2c(c1SCC(=O)c1ccccc1)c(=O)n(C)c(=O)n2C | 23.2% (inactive) | – |
| CCOC(=O)C1=C(c2ccc(OC)cc2)C(=O)c2ccccc2C1=O | – | 7.08 µM (active) |
| O=C(Nc1nc2c(s1)CCCC2)c1ccccc1F | – | 10 µM (active) |
| O=C(Cc1ccccc1)Nc1sc2c(c1C(=O)Nc1ccc(Br)cc1)CCC2 | 14.3% (inactive) | – |
| COc1ccc(NS(=O)(=O)c2cc3c4c(c2)CC(=O)N4CCC3)cc1Cl | -7.45% (inactive) | – |
| COc1cccc(-n2cc(C(=O)NCc3cccc(Cl)c3)c3ccccc3c2=O)c1 | -14.9% (inactive) | – |
| Cc1c2cnn(-c3ccccc3)c(=O)c2c(C)n1C(C)C(=O)Nc1ccc(Br)cc1F (centres undefined) | 6.87% (inactive) | – |
| Cc1ccc2cc3cc(C(=O)N4CCCCCC4)oc3nc2c1 | – | 15.8 µM (active) |
| Cc1cccc(NC(=O)c2cc(S(=O)(=O)N3CCC4(CC3)OCCO4)ccc2F)c1 | 5.17% (inactive) | – |
| CCOc1ccc(NC(=O)Cn2c(=O)n(CCCC(=O)NCc3ccc4c(c3)OCO4)c(=O)c3ccccc32)cc1 | 2.75% (inactive) | – |
